Tau fibril FP = tau fibrillization inhibition (FP) | K18 P301L tau heparin fibrillization, Alexa594 FP, 6 h | Potency, µM (top dose mostly 57.7 µM), for inactives: at the highest dose activity, negative = inhibition, hits mostly inhibitors | hit rate 0.39% among 280,000 | AID 1468; further: potency means the concentration at half of the fitted maximal effect; on the % scale 0 is the no-effect control and ±100 the full control effect; nearly all actives have a fitted effect of over 55% in size
Target sequence (P10636 561-689 P618L limits assumed): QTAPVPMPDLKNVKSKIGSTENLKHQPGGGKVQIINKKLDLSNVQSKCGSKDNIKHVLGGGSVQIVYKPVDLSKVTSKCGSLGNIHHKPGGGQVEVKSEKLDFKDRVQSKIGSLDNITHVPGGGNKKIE
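K18 P301L tau (15 uM unlabeled/0.24 uM Alexa 594-labeled, final) + compound + heparin 20 uM final; 100 mM NaOAc pH 7; 6 hr 37 C; ThT 30 uM final added, 1 hr RT; FP ex 555/em 632 nm.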
Tau fluor cs = counter-screen for tau fibril formation inhibitors; hit rate 0.93% among 280,000; Potency, µM (series often up to 57.7 µM), without a hit: top-dose activity change, negative = decrease; tau K18 P301L Alexa594 fluorescence, heparin fibrillization; further: potency means the concentration at half of the fitted maximal effect; on the % scale 0 is the no-effect control and ±100 the full control effect; nearly all actives have a fitted effect of over 55% in size
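Human K18 P301L tau (15 uM unlabeled plus 0.24 uM Alexa 594-labeled, final) in 100 mM sodium acetate pH 7 was mixed with compound and 20 uM heparin and incubated 6 hr at 37 C.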
Sfp inh = inhibitors of Bacillus subtilis Sfp phosphopantetheinyl transferase | hit rate 3.5% among 310,000 | Potency, µM, for inactives: largest response in the series, negative = inhibition, hits mostly inhibitors | Biochemical Sfp PPTase activity, qHTS | Q9F4F7;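 further: the enzyme is Sfp with the accession as filed and its product quenches rhodamine fluorescence; potency means the concentration at half of the fitted maximal effect; 0% = enzyme reaction without inhibitor and -100% = no enzyme wells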
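Fluorescence-quenching assay: 15 nM Sfp-PPTase preincubated 15 min at room temperature with compound, then 5 uM rhodamine-CoA and 12.5 uM BHQ-2-labelled YbbR peptide added. Fluorescence (ex 525/em 598 nm) read at start and after 30 min; difference gives rate.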
FBPA coupling cs = counter-screen for Giardia aldolase inhibitors: coupling enzyme system. activity change, negative = inhibition, % at 58.2 µM, hits read low. hit rate 0.67% among 290,000. coupling enzyme system counterscreen, AmpLite Red fluorescence; in the data active means activity change below about -30%; further: on the % scale 0 is the no-effect control and ±100 the full control effect
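Fluorescence at 525 nm excitation and 598 nm emission measured inhibition of the coupled detection system without aldolase. Compounds (at 57.5 uM final) were preincubated 10 min at room temperature with coupling enzyme reagent before a 20 min substrate/AmpLite Red step.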
Tau fibril ThT = inhibitors of human tau fibril formation, thioflavin T binding; AID 1460; Potency, µM (series often up to 57.4 µM), inactives show top-dose activity, negative = inhibition, usual class: inhibitors; recombinant tau K18 P301L, heparin-induced fibrillization, ThT fluorescence; hit rate 2.1% among 270,000; P10636; further: potency means the concentration at half of the fitted maximal effect; on the % scale 0 is the no-effect control and ±100 the full control effect; nearly all actives have a fitted effect of over 55% in size
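Using a mix of unlabeled (15 uM) and Alexa 594-labeled (0.24 uM) tau K18 P301L, heparin-triggered fibrillization over 6 hr at 37 C was scored by ThT fluorescence.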
G9a block = inhibitors of human histone lysine methyltransferase G9a; Q96KQ7; G9a H3K9 monomethylation, AlphaScreen, 2 h; Potency, µM (top dose mostly 102 µM), inactives show top-dose activity, negative = inhibition, usual class: inhibitors; hit rate 8.8% among 350,000; AID 504332; further: potency means the concentration at half of the fitted maximal effect; on the % scale 0 is the no-effect control and ±100 the full control effect; nearly all actives have a fitted effect of over 75% in size
Target sequence (Q96KQ7 913-1193 limits assumed): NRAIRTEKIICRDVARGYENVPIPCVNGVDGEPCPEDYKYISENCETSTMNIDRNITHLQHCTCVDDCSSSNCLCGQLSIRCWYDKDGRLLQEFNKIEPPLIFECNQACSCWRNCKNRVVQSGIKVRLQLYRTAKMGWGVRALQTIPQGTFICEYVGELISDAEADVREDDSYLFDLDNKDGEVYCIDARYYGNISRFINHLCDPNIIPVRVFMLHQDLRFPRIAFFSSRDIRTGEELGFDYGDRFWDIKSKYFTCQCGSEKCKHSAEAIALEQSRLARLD
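Quantitative HTS format: methyltransferase activity on a biotin-tagged H3K9 peptide is measured by AlphaScreen, using a rabbit anti-monomethyl-H3K9 antibody with streptavidin donor and anti-IgG acceptor beads. Final levels are 20 nM enzyme, 500 nM peptide, 20 uM SAM; 2 h RT.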
Tau TEM fibril = Inhibits tau K18 fibrillization by TEM grading. shares compounds with Tau fibril ThT. recombinant tau K18 P301L fibrillization, TEM grading; active compounds read high. fibril grade (0 = clumped fibrils, 4 = only tiny pieces) (concentration not given with the values). hit rate 70% among 45. AID 1719;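 active means compounds whose electron micrographs showed tau fibrils broken into shorter filaments or fragments, graded high on fibril breakup; inconclusive means micrographs gave an unclear fibril picture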
tau sediment = reduces sedimented tau K18 P301L aggregates; shares compounds with Tau fibril ThT; recombinant tau K18 P301L (four-repeat tau fragment), sedimentation SDS-PAGE densitometry; inhibition, % at 100 µM; hit rate 50% among 110; in the data active means inhibition above about 40%; inconclusive means no clear call, values can overlap the other calls; inactive means below about 18%
Active calls of the source: *; ? = inconclusive; nt = no result shown; [ ] = another dose, or the depositor's remark. This is a sample that favours compounds with a hit; in the whole collection about 11% have one here. Unless noted, the call rests on the fitted dose curve; in most records, active means well fitted curve in the direction sought with a large enough effect; inconclusive means small, poorly fitted or top-dose-only effect, or another doubt; inactive means no such curve, though single readings can be large; an effect the other way counts as inactive or inconclusive.

SMILES	Tau fibril FP	Tau fluor cs	Sfp inh	FBPA coupling cs	Tau fibril ThT	G9a block	others
CC1CC(C)CN(C(=O)c2cc(S(=O)(=O)N3CCCCC3)ccc2Cl)C1 (stereo not drawn)	nt	nt	nt	nt	nt	-4.2%
Cc1nnc(SCc2ccccc2)nc1/C=C/NOCc1ccc(Cl)cc1Cl	1.0%	-0.8%	-5.8%	-10.3	-10.9%	?
Cc1ccc(NC(=O)CN2C(=O)C(C)(C)c3cc(S(=O)(=O)N4CCCCC4)ccc32)c(Br)c1	-2.5%	-16.0%	nt	nt	-7.7%	-3.5%[59 µM]
COc1ccc(NCc2cc3cc4c(cc3n(CC(=O)Nc3ccc(C)cc3)c2=O)OCO4)cc1	?	22.4µM*[quencher]	nt	nt	-22.1%	-40.9%[59 µM]
Cc1sc2nc(SCC(=O)C(C)(C)C)n(Cc3ccco3)c(=O)c2c1C	3.6%	-9.2%	-14.8%	-0.8	-9.9%	-8.4%[59 µM]
COc1cccc(/C=N/N2CCN(c3ccncc3S(=O)(=O)N3CCCCC3)CC2)c1	5.4%	-18.1%	-15.2%	-1.3	-8.8%	50.1µM*
COc1ccc(NCc2cccn2-c2nnc(N3CCOCC3)s2)c(OC)c1	6.4%	-7.9%	nt	nt	-7.8%	?
COc1ccccc1-n1c(C)nc(=O)c(-c2ccccc2)c1C	0.8%	8.9%	-16.3%	2.3	11.7%	-8.6%[12.7 µM]
Nc1nc2cc(S(=O)(=O)NC3=NCCCCC3)ccc2s1	?	-24.8%	?	2.9	5.01µM*	-21.2%[12.7 µM]	Tau TEM fibril=2*;tau sediment=69.0*
O=C(NCC1CCN(C(=O)c2cccc([N+](=O)[O-])c2)CC1)c1cccc([N+](=O)[O-])c1	nt	nt	9.3%	-0.7	nt	0.4%
COc1cc(/C=N/N=C2/NC(=O)C(CC(=O)O)S2)ccc1OCc1ccc(Cl)cc1 (stereo not drawn)	12.2%	3.7%	-5.2%	4.9	-8.3%	5.6%	tau sediment=18.0
COc1ccc(NC(=O)C2CCN(S(=O)(=O)c3c(C)noc3/C=C/c3cccs3)CC2)cc1Cl	15.8µM*	-18.5%	nt	nt	4.6%	3.0%[59 µM]	tau sediment=8.0
Cc1ccc(-n2nc(C(=O)N(C)c3ccc(C)c(C)c3)c3c4ccccc4n(C)c3c2=O)cc1	-6.5%	-8.1%	nt	nt	-4.6%	-41.9%[59 µM]
CCOC(=O)C(=O)c1csc(NC(=O)CCSc2ccc(C)cc2)n1	-3.8%	-7.6%	-1.0%	0.8	-7.7%	70.8µM*
CN(Cc1ccc(F)cc1)C(=O)CNC(=O)C1CCCCC1	nt	nt	8.5%	nt	nt	38.2%
CC(C)(C)n1nc2c(c1NC(=O)c1cc3ccccc3o1)CS(=O)(=O)C2	-3.4%	-5.5%	3.9%	0.7	-7.9%	?
Cc1ccc(-c2cc(-c3ccc(Cl)cc3)c(C#N)c(N)n2)o1	-5.4%	-13.1%	8.91µM*	-3.9	?	5.62µM*
COC(=O)c1c(NC(=O)C(C)(C)C)sc2c1C(C(=O)OC)CC2 (stereo not drawn)	2.5%	-3.2%	-11.7%	nt	-4.6%	17.0%	tau sediment=17.0
CCCCN(C)C(=O)Cc1c(OC)ccc2cc(Br)ccc12	8.3%	-4.2%	0.9%	1.8	?	31.6µM*
COc1cc(/C=C/C(=O)Nc2nnc(C(C)(C)C)s2)cc(OC)c1OC	-1.2%	6.8%	50.1µM*	3.5	1.2%	4.47µM*
Cc1nc2[nH]c(=S)[nH]c2cc1Br	-2.8%	-7.7%	-11.6%	1.4	-6.9%	3.98µM*
Cc1nc2ccccc2oc1=O	10.1%	?	-3.2%	0.3	?	nt	tau sediment=13.0
Cc1ccc(S(=O)(=O)NCC(c2ccccc2)N2CCN(c3ccc(F)cc3)CC2)cc1 (stereo not drawn)	nt	nt	13.7%	-1.3	nt	nt
Cc1cc2c(N)cccc2nn1	?	?	2µM*	-37.1*	3.16µM*	2.82µM*	Tau TEM fibril=3*;tau sediment=64.0*
CN(C)c1ccc(CNC(=O)C2CCN(c3nc4ccccc4[nH]3)CC2)cc1	-7.7%	-13.9%	nt	nt	-12.0%	15.8µM*
SMILES	Tau fibril FP	Tau fluor cs	Sfp inh	FBPA coupling cs	Tau fibril ThT	G9a block	others
CC(=O)Nc1ccc(N(C(=O)c2ccco2)C(C(=O)NC2CCCC2)c2ccc(N3CCOCC3)cc2)cc1 (stereo not drawn)	-7.6%	-15.1%	-3.9%	8.6	-10.0%	nt
COC(=O)c1c(NC(=O)CCCOc2ccc(C)cc2)sc2c1C(C(=O)OC)CC2 (stereo not drawn)	?	?	nt	nt	7.94µM*	1.12µM*	Tau TEM fibril=2*;tau sediment=56.0*
O=C(Nc1ccc2oc(-c3cccnc3)nc2c1)c1ccc(Br)o1	-6.2%	-13.2%	50.1µM*	-17.5	?	20µM*
COc1cc(OC)c(NC(=O)c2c(N3CCCC3=O)c3cc(C)ccc3n2C)cc1Cl	-0.8%	-13.7%	nt	nt	-2.9%	-17.4%[59 µM]
COc1ccc(C(CC(=O)Nc2ccc(F)c(Cl)c2)N2Cc3ccccc3C2=O)cc1OC (stereo not drawn)	-13.3%	?	nt	nt	3.2%	-5.4%[59 µM]
O=C(CC(CC(=O)c1ccccc1)C(=O)O)c1ccccc1	1.7%	-3.5%	2.9%	3.1	-3.6%	?
O=C(NCc1cccnc1)C1CCN(S(=O)(=O)c2cccs2)CC1	?	4.47µM*[quencher]	13.7%	-2.8	3.98µM*	2.7%	tau sediment=13.0
Brc1ccc(/C=N/Nc2ccccc2)cc1	10.6%	20µM*[quencher]	-4.3%	-1.1	?	-18.1%[2.33 µM]
COc1cc(OC)c2ccc(=O)oc2c1C(CCN1CCOCC1)c1ccc(N(C)C)cc1 (stereo not drawn)	5.4%	-13.2%	-3.2%	-4.5	-19.8%	28.2µM*
COc1ccc(S(=O)(=O)c2c(N)n(Cc3ccco3)c3nc4ccccc4nc23)cc1	-0.3%	?	56.2µM*	-3.4	?	44.7µM*
CCOc1ccccc1N1Cc2cc(C)c(C)cc2C1	-2.0%	-8.5%	0.5%	0.8	?	?
CCOc1ccccc1-c1nnc(SCC(=O)NC2CC3CCC2C3)n1CC (stereo not drawn)	-2.7%	3.2%	10.1%	-1.8	-1.2%	44.7µM*
COc1cccc(CN2CCNC(=O)C2CC(=O)NC2CCCCC2)c1OC (stereo not drawn)	nt	nt	12.2%	nt	nt	35.5µM*
CCOC(=O)c1ccc(S(=O)(=O)Nc2nc3cc(S(=O)(=O)NC4=NCCCCC4)ccc3s2)cc1	15.8µM*	?	28.2µM*	15.3	11.2µM*	3.55µM*	Tau TEM fibril=2*;tau sediment=68.0*
CCOc1ccccc1NC(c1nnc(-c2ccccc2)o1)c1ccc(F)cc1Cl (stereo not drawn)	3.0%	-27.3%	nt	nt	-15.4%	-4.4%[59 µM]

Bioassay records: PubChem BioAssay, National Center for Advancing Translational Sciences (NCATS)
